Experimental data from the supplement of paper PMC6897291.

Assays:
[1] = tested on: U-2932; assay: growth inhibition by drug alone (1 - RLU/untreated control) (fraction); higher = stronger inhibition; settings: 177Lu-lilotomab satetraxetan 0 ug/ml
In short: (§1)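 RIVA or U-2932 cells, untreated or pretreated 18 h with a radiolabelled anti-CD37 antibody conjugate (~600 MBq/mg; 0.5 µg/ml RIVA, 1 µg/ml U-2932), were washed and seeded at 3,000 cells/well on plates pre-printed with the Selleck Cambridge Cancer Compound library. Doses were 10/100 nM (RIVA) or 10/1,000 nM (U-2932). RealTime-Glo luminescence was read daily from day 3 after 1 h at 37°C. Growth inhibition is 1 − RLU/mean of 48 untreated no-drug wells per plate.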

[2] = tested on: RIVA; assay: as above; settings: 177Lu-lilotomab satetraxetan 0 ug/ml
In short: as §1

[3] = tested on: U-2932; assay: growth inhibition by drug plus 177Lu-lilotomab satetraxetan (1 - RLU/untreated control) (fraction); higher = stronger inhibition; settings: 177Lu-lilotomab satetraxetan 1 ug/ml
In short: as §1

[4] = tested on: RIVA; assay: as above; settings: 177Lu-lilotomab satetraxetan 0.5 ug/ml
In short: as §1

Row | Compound | growth inhibition by drug alone ([1]; 10 nM, time (day): 3) | growth inhibition by drug alone ([1]; 10 nM, time (day): 4) | growth inhibition by drug alone ([1]; 10 nM, time (day): 5) | growth inhibition by drug alone ([1]; 10 nM, time (day): 6) | growth inhibition by drug alone ([1]; 1000 nM, time (day): 3) | growth inhibition by drug alone ([1]; 1000 nM, time (day): 4) | growth inhibition by drug alone ([1]; 1000 nM, time (day): 5) | growth inhibition by drug alone ([1]; 1000 nM, time (day): 6) | growth inhibition by drug alone ([2]; 10 nM, time (day): 3) | growth inhibition by drug alone ([2]; 10 nM, time (day): 4) | growth inhibition by drug alone ([2]; 10 nM, time (day): 5) | growth inhibition by drug alone ([2]; 10 nM, time (day): 6) | growth inhibition by drug alone ([2]; 100 nM, time (day): 3) | growth inhibition by drug alone ([2]; 100 nM, time (day): 4) | growth inhibition by drug alone ([2]; 100 nM, time (day): 5) | growth inhibition by drug alone ([2]; 100 nM, time (day): 6) | growth inhibition by drug plus 177Lu-lilotomab satetraxetan ([3]; 10 nM, time (day): 3) | growth inhibition by drug plus 177Lu-lilotomab satetraxetan ([3]; 10 nM, time (day): 4) | growth inhibition by drug plus 177Lu-lilotomab satetraxetan ([3]; 10 nM, time (day): 5) | growth inhibition by drug plus 177Lu-lilotomab satetraxetan ([3]; 10 nM, time (day): 6) | growth inhibition by drug plus 177Lu-lilotomab satetraxetan ([3]; 1000 nM, time (day): 3) | growth inhibition by drug plus 177Lu-lilotomab satetraxetan ([3]; 1000 nM, time (day): 4) | growth inhibition by drug plus 177Lu-lilotomab satetraxetan ([3]; 1000 nM, time (day): 5) | growth inhibition by drug plus 177Lu-lilotomab satetraxetan ([3]; 1000 nM, time (day): 6) | growth inhibition by drug plus 177Lu-lilotomab satetraxetan ([4]; 10 nM, time (day): 3) | growth inhibition by drug plus 177Lu-lilotomab satetraxetan ([4]; 10 nM, time (day): 4) | growth inhibition by drug plus 177Lu-lilotomab satetraxetan ([4]; 10 nM, time (day): 5) | growth inhibition by drug plus 177Lu-lilotomab satetraxetan ([4]; 10 nM, time (day): 6) | growth inhibition by drug plus 177Lu-lilotomab satetraxetan ([4]; 100 nM, time (day): 3) | growth inhibition by drug plus 177Lu-lilotomab satetraxetan ([4]; 100 nM, time (day): 4) | growth inhibition by drug plus 177Lu-lilotomab satetraxetan ([4]; 100 nM, time (day): 5) | growth inhibition by drug plus 177Lu-lilotomab satetraxetan ([4]; 100 nM, time (day): 6)
1 | Cc1ccc(-n2nc(C(C)(C)C)cc2NC(=O)Nc2ccc(OCCN3CCOCC3)c3ccccc23)cc1 [BIRB 796 (Doramapimod)] | 0.238 | 0.206 | 0.0293 | 0.0019 | 0.274 | 0.272 | 0.208 | 0.2 | 0.117 | 0.131 | 0.0641 | -0.0577 | -0.00598 | 0.0829 | 0.0349 | -0.0954 | 0.173 | 0.182 | 0.252 | 0.301 | 0.273 | 0.29 | 0.32 | 0.408 | 0.669 | 0.691 | 0.702 | 0.711 | 0.407 | 0.527 | 0.521 | 0.528
2 | Fc1cc(-c2cccc3ncc(-c4cnn(C5CCNCC5)c4)nc23)cc(F)c1CN1CCOCC1 | 0.107 | 0.069 | -0.083 | -0.0936 | 0.0551 | 0.07 | 0.0444 | -0.14 | 0.0385 | 0.00291 | -0.0745 | -0.286 | -0.358 | -0.305 | -0.287 | -0.341 | 0.0469 | 0.0958 | 0.15 | 0.179 | 0.041 | 0.106 | 0.135 | 0.237 | 0.548 | 0.579 | 0.59 | 0.593 | 0.571 | 0.589 | 0.6 | 0.592
3 | CN(C)C[C@@H]1CCn2cc(c3ccccc32)C2=C(C(=O)NC2=O)c2cn(c3ccccc23)CCO1 | 0.148 | 0.0748 | 0.0024 | -0.0699 | 0.292 | 0.306 | 0.226 | 0.249 | 0.0588 | 0.0867 | -0.0102 | -0.214 | 0.041 | 0.0997 | 0.0496 | -0.0383 | 0.0704 | 0.125 | 0.141 | 0.173 | 0.448 | 0.48 | 0.458 | 0.49 | 0.423 | 0.561 | 0.581 | 0.582 | 0.462 | 0.539 | 0.554 | 0.545
4 | CCc1cc(Nc2nccc(-c3c(-c4ccc(OC)c(C(=O)Nc5c(F)cccc5F)c4)nc4ccccn34)n2)c(OC)cc1N1CCC(N2CCN(S(C)(=O)=O)CC2)CC1 | 0.0467 | -0.0848 | -0.0609 | -0.106 | -0.14 | -0.0216 | -0.0601 | -0.147 | 0.0601 | -0.0266 | -0.11 | -0.339 | 0.205 | 0.0778 | 0.0473 | -0.0711 | -0.00397 | 0.0169 | 0.0318 | 0.0887 | -0.153 | 0.0173 | 0.00224 | -0.0976 | 0.374 | 0.514 | 0.532 | 0.545 | 0.381 | 0.455 | 0.481 | 0.461
5 | N#Cc1c(O)c2c(-c3ccc(-c4ccccc4O)cc3)csc2[nH]c1=O | 0.111 | 0.0478 | -0.0374 | -0.062 | 0.0299 | -0.017 | -0.0537 | 0.0109 | 0.017 | -0.0012 | -0.079 | -0.317 | -0.44 | -0.357 | -0.367 | -0.39 | 0.00586 | 0.0777 | 0.105 | 0.108 | 0.0618 | 0.0835 | 0.123 | 0.191 | 0.57 | 0.613 | 0.615 | 0.612 | 0.402 | 0.488 | 0.487 | 0.49
6 | NC(=O)Nc1cc(-c2cccc(F)c2)sc1C(=O)N[C@H]1CCCNC1 | 0.0534 | 0.00627 | -0.197 | -0.0587 | 0.942 | 0.955 | 0.959 | 0.962 | 0.0596 | 0.0145 | -0.0537 | -0.23 | 0.0812 | 0.0623 | 0.0116 | -0.14 | -0.0183 | 0.0423 | 0.122 | 0.155 | 0.964 | 0.971 | 0.974 | 0.978 | 0.318 | 0.362 | 0.396 | 0.43 | 0.139 | 0.161 | 0.178 | 0.185
7 | Nc1nc(Nc2ccc(S(N)(=O)=O)cc2)nn1C(=O)c1c(F)cccc1F | 0.0686 | 0.0712 | 0.0243 | -0.028 | 0.297 | 0.39 | 0.398 | 0.477 | 0.09 | -0.0123 | -0.071 | -0.232 | -0.0601 | -0.0559 | -0.0832 | -0.218 | 0.0456 | 0.07 | 0.0808 | 0.137 | 0.452 | 0.614 | 0.661 | 0.719 | 0.373 | 0.516 | 0.536 | 0.556 | 0.486 | 0.6 | 0.611 | 0.599
8 | COc1cc2nc(N3CCCN(C)CC3)nc(NC3CCN(Cc4ccccc4)CC3)c2cc1OC | 0.128 | 0.0539 | -0.00458 | -0.0956 | 0.00727 | 0.0766 | 0.0688 | 0.0239 | 0.0768 | 0.122 | 0.055 | -0.0793 | 0.209 | 0.192 | 0.165 | 0.117 | 0.0951 | 0.135 | 0.169 | 0.207 | 0.133 | 0.247 | 0.267 | 0.319 | 0.498 | 0.588 | 0.618 | 0.631 | 0.469 | 0.552 | – | –
